Inhibition data for 28 molecules are collected here from ChEMBL document CHEMBL1157539, “Thousands of chemical starting points for antimalarial lead identification” (Nature, 2010).

As a reminder, the Inhibition is the share of the control response that was lost under treatment. Read a high Inhibition as strong suppression.

Holding throughout (assay type): functional
For assay [1], the system named is Plasmodium falciparum. As to the kind of experiment: GSK_TCMDC: Inhibition of Plasmodium falciparum 3D7 in whole red blood cells, using parasite LDH activity as an index of growth. Test compounds present at 2uM.
Assay [2] concerns Plasmodium falciparum. As to the kind of experiment: GSK_TCMDC: Inhibition of Plasmodium falciparum Dd2 in whole red blood cells, using parasite LDH activity as an index of growth. Test compounds present at 2uM.
A further assay has as its system HepG2. As to the kind of experiment: GSK_TCMDC: Percent inhibition of human HepG2 cell line. Test compounds present at 10uM.

Each structure is given as a SMILES string.

In the case of `Cc1cccc2nc(-c3ccc(-c4cccc(NC(=O)c5cnccc5C(F)(F)F)c4)cc3)[nH]c12`, the Inhibition was 84% in the assay with Plasmodium falciparum [1], 13% with Plasmodium falciparum [2] and 25% in the assay on HepG2.

As for `COc1cc(C)nc2ccc(NC(=O)Nc3cccc4ccccc34)cc12`, the Inhibition in the assay on Plasmodium falciparum [1] was 91%; in the assay with Plasmodium falciparum [2], 48%; in the assay on HepG2, 27%.

For `COc1ccc(N2CCN(CCCN3CCN(C(=O)c4ccc(/C=C/c5ccc(Cl)c(Cl)c5)cc4)CC3)CC2)c(OC)c1.O=C(O)/C=C/C(=O)O`, the figures for the Inhibition with Plasmodium falciparum [1], in the assay with Plasmodium falciparum [2] and with HepG2 were 93%, 52% and 47%, respectively.

Regarding `COc1cc(NC(=O)/C=C/c2ccccc2OC(F)(F)F)cc(OCCN2CCC(O)(c3ccccc3)CC2)c1.O=C(O)C(=O)O`, the Inhibition with Plasmodium falciparum [1] is 100%; in the assay with Plasmodium falciparum [2] it was 50%; with HepG2, 61%.

Regarding `CO/C(=C\C=C\c1cc2cc(Cl)c(Cl)cc2[nH]1)C(=O)NCCCN1CCN(c2cccc(OC)c2)CC1`, the values for the Inhibition with Plasmodium falciparum [1], with Plasmodium falciparum [2] and in the assay with HepG2 were 100%, 93% and 61%, respectively.

In the case of `CC(CN1CCN(C)CC1)C(=O)Nc1cccc(-c2ccc(-c3nc4cc(C(F)(F)F)ccc4[nH]3)cc2)c1` (centres undefined), the results for the Inhibition with Plasmodium falciparum [1], in the assay on Plasmodium falciparum [2] and with HepG2 were 100%, 98% and 11%, respectively.

As for `CN(C)Cc1ccc(-c2cc3c(Nc4ccc(OCc5cccc(F)c5)c(Cl)c4)ncnc3s2)[nH]1`, the Inhibition with Plasmodium falciparum [1] is listed as 100%; with Plasmodium falciparum [2], 84%; in the assay with HepG2 it was 8%.

Regarding `CCC(C)NC(=O)CN1CN(c2ccccc2)C2(CCN(C(=O)c3ccc4ccccc4c3)CC2)C1=O` (centres undefined), the Inhibition is 95% in the assay on Plasmodium falciparum [1], 78% in the assay with Plasmodium falciparum [2] and 0% in the assay with HepG2.

Take `COc1ccc(-c2ccc(NC(=O)c3cccc(C#N)c3)cc2)cc1CN(C)C.O=C(O)C(F)(F)F`: the values for the Inhibition in the assay on Plasmodium falciparum [1], in the assay on Plasmodium falciparum [2] and in the assay on HepG2 were 100%, 10% and 11%, respectively.

`O=C(NC1CCN(c2ccnc3cc(Cl)ccc23)C1)c1ccc(F)cc1.O=C(O)C(F)(F)F` (centres undefined): the Inhibition in the assay on Plasmodium falciparum [1] was found to be 94%; in the assay with Plasmodium falciparum [2], 97%; in the assay with HepG2, 26%.

Turning to `OC(CNCc1cccc(Oc2ccc(Cl)cc2)c1)c1cccc(C(F)(F)F)c1` (centres undefined), the Inhibition in the assay with Plasmodium falciparum [1] was found to be 94%; with Plasmodium falciparum [2], 78%; in the assay with HepG2, 0%.

Take `COCCCn1c(=N)c(C(=O)NCCc2ccc(OC)cc2)cc2c(=O)n3cccc(C)c3nc21`: the Inhibition is on record as 95% with Plasmodium falciparum [1], 33% in the assay on Plasmodium falciparum [2] and 18% with HepG2.

For `C=C1C(C(=O)OCC)=CN(CC)c2cc(O[C@@H]3CCN(C(=O)OC(C)(C)C)C3)ccc21`, the Inhibition is recorded as 97% with Plasmodium falciparum [1], 94% with Plasmodium falciparum [2] and 13% in the assay with HepG2.

On to `COc1ccc(C2CC(c3cccs3)=NN2C(=O)c2ccccc2)cc1OC` (centres undefined), for which the Inhibition with Plasmodium falciparum [1] is 99%; in the assay with Plasmodium falciparum [2], 83%; in the assay with HepG2 it was 5%.

As for `CC(C)Cc1cn(-c2nc(C(=N)N)cs2)c2cc(Cl)ccc12`, the Inhibition with Plasmodium falciparum [1] was 100%; with Plasmodium falciparum [2], 98%; in the assay on HepG2 it was 98%.

Take `COc1ccc(C(=O)CCC(=O)N(CCC2CCCN2C)Cc2ccc(-c3ccc(CNCCc4ccc(S(C)(=O)=O)cc4)cn3)cc2)cc1F.O=C(O)C(F)(F)F` (centres undefined): the Inhibition turned out to be 93% in the assay with Plasmodium falciparum [1], 45% with Plasmodium falciparum [2] and 13% in the assay on HepG2.

As for `CCCCN1CCN(CC(O)CNC(=O)Nc2ccc(Cl)cc2)CC1.O=C(O)C(F)(F)F` (centres undefined), the Inhibition amounted to 100% with Plasmodium falciparum [1], 99% with Plasmodium falciparum [2] and 17% in the assay on HepG2.

Take `Cc1cc(=O)c(C2CCC(c3ccc(Cl)cc3)CC2)c(C)[nH]1` (centres undefined): the Inhibition in the assay with Plasmodium falciparum [1] is given as 88%; with Plasmodium falciparum [2], 70%; in the assay with HepG2, 0%.

As for `Cc1ccc(C)c(NC(=O)NCCNc2ccnc(Nc3ccc(F)cc3)n2)c1`, the Inhibition is given as 97% in the assay on Plasmodium falciparum [1], 5% in the assay with Plasmodium falciparum [2] and 21% in the assay on HepG2.

Take `Cc1cc(N/N=C/c2cccc([N+](=O)[O-])c2)c2ccc(C(F)(F)F)cc2n1`: the Inhibition in the assay with Plasmodium falciparum [1] was determined as 100%; in the assay on Plasmodium falciparum [2] it was 51%; in the assay with HepG2, 2%.

As for `O=C(NCCCc1ccccc1)c1ccc(O)c(-c2cc(Cl)cc(Cl)c2)c1`, the Inhibition is 99% in the assay with Plasmodium falciparum [1], 98% with Plasmodium falciparum [2] and 0% in the assay with HepG2.

Regarding `C=CCc1cc(Cc2cnc(N)nc2N)c2ccc(C)nc2c1O`, the Inhibition with Plasmodium falciparum [1] is listed as 84%; in the assay with Plasmodium falciparum [2], 3%; in the assay with HepG2 it was 51%.

`COc1ccc(CNCc2ccc(-c3ccc(-c4nc5cc(F)ccc5[nH]4)cc3)cc2)cc1.O=C(O)C(F)(F)F`: the Inhibition in the assay on Plasmodium falciparum [1] stood at 99%; with Plasmodium falciparum [2], 83%; in the assay on HepG2, 70%.

Turning to `CCN(CC)C(=O)c1cccc(C=Cc2ccc(-c3c(C)[nH]c(C)c(Cl)c3=O)cc2)c1`, the Inhibition in the assay with Plasmodium falciparum [1] turned out to be 96%; in the assay on Plasmodium falciparum [2], 96%; in the assay on HepG2, 9%.

Take `CCCC1(C)CSc2ccccc2C(c2ccccc2)N1` (centres undefined): the Inhibition with Plasmodium falciparum [1] is listed as 87%; in the assay on Plasmodium falciparum [2] it was 2%; in the assay with HepG2 it was 60%.

Take `Cc1ccc(NC(=O)Nc2ccc(S(=O)(=O)c3ccc(NC(=O)Nc4ccc(C)c(Cl)c4)cc3)cc2)cc1Cl`: the Inhibition is 99% in the assay on Plasmodium falciparum [1], 42% with Plasmodium falciparum [2] and 49% in the assay with HepG2.

With `CCN(CCO)CCc1cccc(Nc2nccc(-c3c(-c4ccc(NC(=O)N(CC)CC)cc4)nn4ccccc34)n2)c1.Cl`, the Inhibition turned out to be 100% with Plasmodium falciparum [1], 95% with Plasmodium falciparum [2] and 46% with HepG2.

As to `O=C(Nc1ccc(-c2cccc(-c3nc4ccccc4[nH]3)c2)cc1)NC1CC1c1ccccc1` (centres undefined), the Inhibition in the assay on Plasmodium falciparum [1] is 84%; with Plasmodium falciparum [2] it was 6%; in the assay with HepG2, 63%.
